Screening results: PubChem BioAssay, National Center for Advancing Translational Sciences (NCATS)
SW480 rerep = inducers of DNA re-replication in SW480 colon cancer cells; SW480 DNA re-replication, Hoechst DNA content imaging, 48 h; Potency, µM (titrated, usually from 46.1 µM), without a hit: at the highest dose re-replication activation, actives largely listed as activators; 340,000 tested, 1.8% active; AID 624297; also: % of control where 0% means no effect; nearly all actives have a fitted effect of over 55% in size
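Compounds, transferred as 23 nL by pin tool, were incubated with cells for 48 hr; DNA content per nucleus was then quantified by Hoechst staining and fluorescence plate imaging.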
MCF10A rerep = induces DNA re-replication in MCF 10a normal breast cells | 350,000 tested, 2.9% active | MCF 10A DNA re-replication, Hoechst nuclear intensity, 48 h | Potency, µM (titrated, usually from 46.1 µM), without a hit: top-dose activity, positive = re-replication, actives largely listed as activators; also: % of control where 0% means no effect; nearly all actives have a fitted effect of over 50% in size
HT1080-NT tox = kills 2HG-producing HT-1080-NT fibrosarcoma cells; HT-1080-NT fibrosarcoma viability, CellTiter-Glo ATP luminescence, 48 h; Potency, µM (doses to about 46.1 µM), for inactives: top-dose activity, negative = less viability, most hits filed as cytotoxic; 360,000 tested, 1.6% active;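 also: NT is the 2HG producing partner of a matched IDH1 knockdown line; 0% = DMSO-treated cells and -100% = media-only wells without cells; nearly all actives have a fitted effect of over 55% in size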
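HT-1080-NT; 750 cells/well; 5% FBS RPMI; 48 h compound, 37 degrees C; CellTiter-Glo luminescence; curve fitting and curve-class assignment.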
KB-V1 MDR tox = kills drug-selected multidrug resistant KB-V1 cells; KB-V1 MDR cells viability, CellTiter-Glo, 72 h; Potency, µM (top dose mostly 46.1 µM), actives largely listed as cytotoxic; 400,000 tested, 3.4% active; AID 1347076; also: % is scaled to controls: 0 for no effect and ±100 for the full control effect; nearly all actives have a fitted effect of over 60% in size
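Readout: CellTiter-Glo luminescence, 10 min after addition. Cells: KB-V1 MDR subline, 72 h at 37 degrees C with compound. Analysis: corrected, normalized data fitted to concentration-effect curves.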
KB-3-1 cytotox = KB-3-1 parental cell cytotoxicity; KB-3-1 viability, CellTiter-Glo ATP luminescence, 72 h; 400,000 tested, 1.4% active; Potency, µM (titrated, usually from 46.1 µM), actives largely listed as cytotoxic; also: % is scaled to controls: 0 for no effect and ±100 for the full control effect; nearly all actives have a fitted effect of over 60% in size
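Viability of parental KB-3-1 cells, measured by CellTiter-Glo luminescence, followed a 72 h incubation at 37 °C with pinned compounds in phenol-red-free DMEM containing 10% FBS.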
HT1080 IDH1KD tx = kills HT-1080 cells with IDH1 knockdown | 360,000 tested, 2% active | HT-1080 IDH1 knockdown viability, ATP luminescence, 48 h | Potency, µM (doses to about 46.1 µM), for inactives: top-dose activity, negative = toxicity, most hits filed as cytotoxic;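 also: 0% = DMSO wells and -100% = cell-free medium wells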
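Using the IDH1-knockdown HT-1080 line run in the same batch and compound series as the NT line, viability after 48 h at 37 °C was determined by CellTiter-Glo luminescence and expressed as % activity.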
* marks the source's active call; other numbers are inactive results; i = inactive; ? = inconclusive; . = no result given; ! = not active in a repeat; [ ] = remark or other dose. Only some compounds are listed: those with a hit (about 8% of all), similar ones and a draw of the others. Calls follow the shape of the dose curve; as a rule, active = well fitted curve in the direction sought with a large enough effect; inconclusive = small, poorly fitted or top-dose-only effect, or another doubt; inactive = no such curve, though single readings can be large; an effect the other way counts as inactive or inconclusive. Potency is read from the fitted curve at half-maximal effect.

SMILES	SW480 rerep	MCF10A rerep	HT1080-NT tox	KB-V1 MDR tox	KB-3-1 cytotox	HT1080 IDH1KD tx
CC(C)CN(CC(C)C)C(=O)c1cccc(S(=O)(=O)N2CCc3ccccc32)c1	15%	?	?	10µM*	?	?
c1ccc(CC2CCN(c3ncnc4sccc34)CC2)cc1	?	20%	12µM*	i	i	?
CCn1c(SCC(=O)Nc2ccc3c(c2)OCCO3)nnc1-c1c[nH]c2ccccc12	6%	4%	6%	i	i	-2%
C=CCN(c1ccccc1OC)S(=O)(=O)c1cccc(C(=O)NCc2cccs2)c1	-1%	-1%	-8%	?	i	-5%
CCOc1ccccc1NC(=O)Cn1c(=O)n(Cc2ccco2)c(=O)c2ccc(C(=O)NC3CCCC3)cc21	.	.	.	i	i	.
COc1cc(NC(=O)c2cc(S(=O)(=O)N3CCC(C)CC3)cn2C)cc(OC)c1OC	.	.	.	i	i	.
COc1ccc(Oc2ccc(/C=C/C(=O)c3cccc(OC)c3)cc2[N+](=O)[O-])cc1	?	6.5µM*	?	?	?	?
CCOc1ccc(OCCC(=O)OCC(=O)N2CCN(S(=O)(=O)c3ccc(C)cc3)CC2)cc1	11%	?	?	i	i	-15%
CCOC(=O)c1c(C)[nH]c(C(=O)COC(=O)COc2ccc(OC)cc2)c1C	-4%	-2%	-6%	18µM*	i	2%
O=[N+]([O-])c1ccc(O)c2ncccc12	7.3µM*	15µM*!	6.5µM*	?	?	16µM*
CC(=O)c1ccc(Nc2c3c(nc4ccccc24)CCCC3)cc1	?	15µM*	?	i	?	?
CSc1ccc(/C=C2\C=Cc3cc([N+](=O)[O-])ccc32)cc1	.	.	.	i	?	.
COc1ccc2c(c1)CC(C(=O)Nc1cc(OC)c(OC)c(OC)c1)CO2 (stereo not given)	.	.	.	i	i	.
Cc1ccc(COc2ccc(/C=N/O)cc2)cc1	5%	?	5%	i	i	3%
CCCCN1C(=O)C(O)(CC(=O)c2ccco2)c2cc(Br)ccc21 (stereo not given)	15µM*	?	?	i	15µM*	?
COc1cccc(CN2CC(C(=O)NC3CCC(O)CC3)CCC2=O)c1 (stereo not given)	-4%	-5%	0%	.	.	8%
O=C(Nc1ccccc1N1CCCCC1)c1cccc([N+](=O)[O-])c1	3%	-3%	-1%	?	i	-1%
Cc1ccc(N2CCN(C(=O)c3ccc(Nc4nc5ccccc5n5nnnc45)cc3)CC2)c(C)c1	.	.	.	i	i	.
Cn1c(=O)c2c(nc(N3CCCCC3)n2CCSc2nc3ccccc3s2)n(C)c1=O	-4%	15%	2%	?	i	-8%
CC1(C)CC(=O)c2c(nc3ccccc3c2N)C1	-1%	13%	8%	i	i	12%
Cc1ccc2nc3sc(C(=O)N4CCCc5ccccc54)c(N)c3cc2c1	3.7µM*	?	-2%	6.5µM*	?	2%
Cn1cc([N+](=O)[O-])c(C(=O)Nc2ccc(-c3nc4ccccc4o3)cc2)n1	?	3.7µM*	?	12µM*	18µM*	?
CC(C)(O)C#Cc1ccc(C(=O)N2CCN(c3ccccc3)CC2)cc1	3.3µM*	?	1%	i	i	3%
COCCCNC(=O)CC1C[C@H](C(=O)N2CCCCC2)[C@@]2(CCc3ccccc3)c3[nH]c4ccc(OC)cc4c3CCN2C1=O (stereo not given in full)	18µM*	-1%	-1%	i	i	3%
CCCn1c2ccccc2c2cnn(CC(=O)NCCCN3CCN(c4ccccc4)CC3)c(=O)c21	?	?	18µM*	i	i	?
SMILES	SW480 rerep	MCF10A rerep	HT1080-NT tox	KB-V1 MDR tox	KB-3-1 cytotox	HT1080 IDH1KD tx
COc1ccc(NC(=O)Nc2ccccc2F)cc1	-1%	0%	?	18µM*	?	-9%
Cc1ccccc1NC(=O)Cn1cc(S(=O)(=O)c2ccccc2)c(=O)c2ccccc21	.	.	.	i	i	.
COc1cc(/C=C(/C#N)c2nc(-c3cc4ccccc4oc3=O)cs2)ccc1O	.	.	.	i	i	.
CCOc1ccc(C(c2c(O)cc(C)n(Cc3ccco3)c2=O)N2CCN(c3ccccc3)CC2)cc1 (stereo not given)	.	.	.	i	i	.
O=C(CCN=C1NS(=O)(=O)c2ccccc21)NCc1ccccc1F	-5%	-2%	3%	i	i	6%
Cc1cccc(NC(c2ccc(C)s2)c2ccc3ccc(C)nc3c2O)n1 (stereo not given)	?	5.8µM*	-1%	i	i	-1%
COc1ccc(-n2cnc3cc(C(=O)NCC4CCCO4)ccc32)cc1 (stereo not given)	?	1%	-4%	i	?	0%
CCOC(=O)c1nnn(-c2nonc2-n2cccc2)c1-c1cccc([N+](=O)[O-])c1	19%	?	1%	i	i	-11%
CCn1c(SCC(=O)Nc2nc(-c3ccc(C)cc3)cs2)nnc1-c1ccccc1	2%	14%	-29%	2.6µM*	?	-23%
Cc1cc(Cl)ccc1OCCCC(=O)OCC(=O)c1c(N)n(C)c(=O)n(C)c1=O	2%	22%	8%	i	i	4%
COc1ccccc1C(=O)Nc1cc(Cl)ccc1-n1cncn1	3%	-2%	-2%	i	i	-10%
Cc1ccccc1-n1c2nc(=O)n(C)c(=O)c-2cc2ccccc21	18µM*	21µM*	-2%	i	i	-3%
